# Measurements from PubChem BioAssay (NCI).
# About 83,000 compounds went through this panel and 20% of them were active in at least one assay; those are over-represented in the sample as a whole.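 A percent growth of 40 corresponds to 60% growth inhibition; 0 means no net growth; -100 means all cells died. Active threshold: below 10.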 A number with no mark means an inactive call. Activity calls are given as the source filed them.
# What was measured:
# Assay in all cases: NCI-60 one-dose screen, 48 h (100 = growth as untreated, 0 = no growth, -100 = all killed)
# Details in all cases: 10 µM unless noted
# [1] = tested on: NCI-H23 lung
# [2] = tested on: NCI-H226 lung
# [3] = tested on: NCI-H322M lung
# [4] = tested on: HOP-62 NSCLC
# [5] = tested on: NCI-H460 lung
# [6] = tested on: NCI-H522 lung
# [7] = tested on: A549/ATCC NSCLC
# [8] = tested on: 786-0 renal
# [9] = tested on: COLO 205 colon
# [10] = tested on: DU-145 prostate
# [11] = tested on: K-562 leukemia
# [12] = tested on: MALME-3M melanoma
# [13] = tested on: MDA-MB-231 breast
# [14] = tested on: RXF 393 renal
# [15] = tested on: SF-268 CNS
# [16] = tested on: SF-295 CNS
# [17] = tested on: SF-539 CNS
# [18] = tested on: UACC-257 melanoma
# [19] = tested on: M14 melanoma
SMILES,growth [1],growth [2],growth [3],growth [4],growth [5],growth [6],growth [7],growth [8],growth [9],growth [10],growth [11],growth [12],growth [13],growth [14],growth [15],growth [16],growth [17],growth [18],growth [19]
COc1cccc(-c2nc3sccn3c2-c2ccnc(NCCCNS(=O)(=O)c3c(Cl)cccc3Cl)c2)c1,60.3%,51.8%,90.5%,85.6%,67.4%,60.6%,60.3%,70.4%,55.9%,66.1%,30.9%,73.2%,87.8%,74.7%,68.4%,50.9%,95%,95.2%,60.5%
COc1cc2nc(N3CCCC3)nc(NCc3ccccc3)c2cc1OC,82.3%,90%,79.7%,86.8%,79.2%,73.1%,76%,78.6%,-20.7% (active),80.9%,1.41% (active),41.2%,68.9%,35.7%,87.6%,71.1%,52.4%,-46.6% (active),-71.2% (active)
CCCc1cc(=O)n2c(C(=O)Nc3cccc(C(=O)OCC)c3)c(C(=O)Nc3ccc(F)cc3)sc2n1,79.8% [30 µM],89% [30 µM],97.3% [30 µM],36.6% [30 µM],23% [30 µM],65% [30 µM],3.58% [30 µM] (active),15.1% [30 µM],72.9% [30 µM],79.9% [30 µM],79.7% [30 µM],71.9% [30 µM],47% [30 µM],-27.2% [30 µM] (active),57.5% [30 µM],44.5% [30 µM],33.9% [30 µM],64.5% [30 µM],75.2% [30 µM]
Cc1cc(N2CCCC2)nc(NC2CCCC(Nc3ccnc4cc(Cl)ccc34)C2)n1 (centres undefined),-41.4% (active),-56.2% (active),-42.6% (active),-84.4% (active),-66.3% (active),-76.3% (active),-88.6% (active),-91.1% (active),-90.7% (active),-21.8% (active),–,-80.4% (active),-77% (active),-84.5% (active),-36.7% (active),-80.8% (active),-92.5% (active),-84.3% (active),-83.6% (active)
CCOC(=O)c1sc2nc(-c3cccc(OC)c3)nc(N3CCOCC3)c2c1C,93.5%,79.5%,94.4%,110%,101%,85.8%,84%,92.8%,108%,101%,97.2%,117%,95%,95.6%,88.4%,99.5%,98.8%,115%,120%
COc1ccc(-c2cc(Nc3ccnc(N4CCOCC4)n3)on2)cc1,36.8%,31.8%,47.1%,40.9%,14.5%,4.99% (active),30.4%,35.6%,2.68% (active),19.6%,13.1%,87.2%,57.9%,-6.95% (active),62.6%,39.3%,-31.9% (active),72.7%,26.9%
C#CC(F)(F)[C@]1(O)CC[C@H]2[C@@H]3CCC4=CC(=O)CCC4=C3[C@@H](c3ccc(C(C)=O)cc3)C[C@@]21C,38.5%,93.3%,96.7%,74.4%,97.4%,-73% (active),73.4%,-41% (active),78.3%,86.4%,61.4%,-63.4% (active),60.6%,85.4%,36.3%,22.5%,-81.9% (active),89.8%,96.6%
N#CN1CCC[C@H]1C(=O)N1CCc2c(-c3[nH]nc4ncccc34)cccc21,4.9% (active),-29.1% (active),20.6%,-10.1% (active),3.48% (active),-51.7% (active),3.83% (active),9.59% (active),-77.5% (active),0.94% (active),4.49% (active),24%,3% (active),-19.7% (active),7.17% (active),-14.3% (active),-36.9% (active),16.5%,-23.4% (active)
O=C1c2ccccc2C(=O)c2c(N=Nc3[nH]c(=S)[nH]c3O)cccc21,41.7%,28.3%,40.1%,25%,7.32% (active),-6.34% (active),24.3%,22.6%,19%,16.3%,9.57% (active),45.4%,40.3%,-22.4% (active),32.1%,7.45% (active),-32.3% (active),56.9%,-15.8% (active)
COc1cccc2c1C(=O)c1c(O)c3c(c(O)c1C2=O)C[C@](O)(C(=O)CO)C[C@H]3O[C@@H]1C[C@@H](NC(=O)CCCCCN(C)C2(c3ccc(F)cc3)CC3CCC2C3)[C@H](O)[C@@H](C)O1 (some centres undefined),40.8%,59.3%,53.7%,46.9%,-84.2% (active),-83.1% (active),19.7%,-92.7% (active),-63.7% (active),-42.2% (active),–,-70.9% (active),-77.1% (active),31.6%,36.1%,-87.9% (active),-82.9% (active),96.4%,-41.3% (active)
CCCCN(CCCC)CCCn1c(-c2ccccc2)ccc1-c1ccccc1,52.9%,53.6%,86.7%,87.9%,67.7%,58.3%,76%,72.7%,61.3%,68.3%,52.2%,86.2%,22.9%,82.8%,73.7%,60%,67.4%,90.1%,77.6%
CC(C)(C)N1CCC1CN (centres undefined),104%,111%,118%,108%,109%,135%,104%,96.4%,138%,118%,135%,147%,116%,155%,100%,115%,91.8%,-6.55% (active),101%
Clc1ccc2c(NCCCNc3nc(-n4ccnc4)nc4ccccc34)ccnc2c1,96.1%,90.4%,94.7%,83%,95.2%,–,92.3%,77.6%,87.7%,94.8%,–,102%,83.2%,81%,89%,89.6%,76.1%,94.2%,95.1%
CC(C)c1c(C(=O)c2ccccc2)c(-c2ccccc2)c(-c2ccc(F)cc2)n1CC[C@@H](O)C[C@@H](O)CC(=O)O,56.8%,62.2%,58.6%,90.1%,87.5%,25.9%,100%,77.5%,55.3%,105%,71.3%,85.2%,–,36.6%,34.7%,30.7%,80%,83.8%,63.8%
O=C(COc1ccc(/C=C2\CSc3ccccc3C2=O)cc1)Nc1nccs1,61.1%,97.9%,87.9%,94.5%,107%,7.48% (active),100%,95.7%,117%,130%,-14.2% (active),77.8%,95.6%,–,99.6%,118%,111%,97.3%,89.6%
